The list is a sample of the results.
aSyn UTR act: Activators via SNCA 5'UTR binding, MLPCN; activity score, % (tested at 7.5 µM), hits read low; hit rate 7.1% among 300,000; alpha-synuclein 5'UTR reporter, activators screen; in the data active = activity score below about -60%
* marks the source's active call; other numbers are inactive results.

`O=C(CNC(=O)c1ccc(Cl)cc1)c1ccccc1` gave aSyn UTR act -100*.
For CC1CCc2c(C(=O)NCc3ccccn3)csc2C1 (stereo not drawn) the results were aSyn UTR act -84*.
`O=C(NNC(=O)c1cccs1)c1ccc(Br)cc1` gave aSyn UTR act -78*.
Cc1ccc(-c2csc(N=C(N)N)n2)cc1 was read as aSyn UTR act -116*.
CC1(C)CC(=O)c2sc(NS(=O)(=O)Cc3ccccc3)nc2C1 was read as aSyn UTR act -63*.
Screening Nc1ccc(-c2nc3ccc(-c4nc5ccccc5o4)cc3[nH]2)cc1 returned aSyn UTR act -215*.
`Cn1ncc(Cl)c(Oc2ccc(Cl)cc2)c1=O` gave aSyn UTR act -73*.
CC(C)(C)n1ncc2c(=O)n(CC(=O)NCc3ccco3)cnc21 was read as aSyn UTR act -93*.
`O=[N+]([O-])c1ccc(-c2cn3c(n2)SCC3)cc1` gave aSyn UTR act -81*.
CCc1ccccc1OCC(=O)Nc1nc(-c2cccnc2)cs1 was read as aSyn UTR act 70.
For Cc1c(C)n(CCc2ccccc2)c2ncnc(NCCO)c12 the results were aSyn UTR act -146*.
For CCn1cnc2cc(NCc3nc4ccccc4n3Cc3ccccc3)ccc21 the results were aSyn UTR act -138*.
Screening C/C(=N\NC(=O)c1ccc(C)cc1)c1c(C)[nH]n(-c2ccccc2)c1=O returned aSyn UTR act 67.
Cc1nc2cc(-c3ccccc3)[nH]n2c(=O)c1C was read as aSyn UTR act -114*.
`CCc1ccc2nc(NC(=O)c3ccc(N4C(=O)CCC4=O)cc3)sc2c1` gave aSyn UTR act -73*.
Screening CCOC(=O)c1cnc(Nc2nc3ccccc3o2)nc1C returned aSyn UTR act 86.
Cn1ccsc1=NC(=O)c1ccc(Cl)c([N+](=O)[O-])c1 was read as aSyn UTR act -117*.
CC(C)(C)NC(=O)N1CCN(c2nc(-c3ccccc3)ns2)CC1 was read as aSyn UTR act -119*.
Screening Cc1c(C)c(C)c2[nH]c(-c3ccc4c(c3)OCO4)nc2c1C returned aSyn UTR act -76*.
Screening Cc1cccc(-c2nc3cc([N+](=O)[O-])ccc3o2)c1 returned aSyn UTR act -130*.
Screening O=C(NC(=S)Nc1nc2ccc(F)cc2s1)c1ccco1 returned aSyn UTR act -171*.
`Cc1ccc(C2CN=NC23CCc2ccccc2C3=O)cc1` (stereo not drawn) gave aSyn UTR act -80*.
Screening Fc1cccc(/C=N/Nc2nccnc2Cl)c1 returned aSyn UTR act -106*.
Screening COc1ccc(-n2ncc3c(NCCCN4CCOCC4)ncnc32)cc1 returned aSyn UTR act -120*.
Screening N/C(=N\OC(=O)c1ccco1)c1ccccn1 returned aSyn UTR act -119*.
CCOC(=O)c1oc2cccc(O)c2c1C was read as aSyn UTR act -81*.
S=C(Nc1ccc2nccnc2c1)N1CCCC1 was read as aSyn UTR act -87*.
N/C(=N\OC(=O)c1ccc(Cl)cc1)c1ccn[nH]1 was read as aSyn UTR act -77*.
Screening CN(CCC#N)C(=O)c1cc2c(s1)-c1ccccc1SC2 returned aSyn UTR act -91*.
`COc1ccc(-c2cc(C(=O)Nc3cc(Cl)ccc3O)no2)cc1` gave aSyn UTR act -156*.
For Cc1ccc(-c2nc3ccccc3[nH]2)s1 the results were aSyn UTR act -80*.
CN(C)S(=O)(=O)N1CCC(Oc2ccc(C(=O)NC3Cc4ccccc4C3)cc2)CC1 was read as aSyn UTR act -65*.
O=C(CSc1ncn[nH]1)Nc1nnc(-c2ccccc2)s1 was read as aSyn UTR act -74*.
Screening O=C(Nc1ccc(SC(F)F)cc1)c1ccc2nccnc2c1 returned aSyn UTR act -218*.
For O=C(CSc1ncnc2ccccc12)N1CCCC1 the results were aSyn UTR act -67*.
Screening CCOc1ccc(NC(=O)c2ccc3nccnc3c2)cc1 returned aSyn UTR act -113*.
CN(C)c1ccc(-n2cc3c(=O)n(C)c(=O)n(C)c3c2)cc1 was read as aSyn UTR act -198*.
`COc1cc(CNc2ccccc2SC)ccc1O` gave aSyn UTR act -72*.
CN(C)S(=O)(=O)Oc1ccc(C(=O)Nc2cccc(Cl)c2)cc1 was read as aSyn UTR act -244*.
For O=C(NC1=NCCS1)Nc1ccccc1 the results were aSyn UTR act -121*.
`CC(C)[C@H](NC(=O)c1ccccc1Cl)C(=O)Nc1nc(-c2ccccn2)cs1` gave aSyn UTR act 64.
Screening COc1cccc(C2=NN(S(C)(=O)=O)C(c3cccs3)C2)c1 (stereo not drawn) returned aSyn UTR act -107*.
COc1ccc(OCc2cccc(C(=O)Nc3cc(C)on3)c2)cc1 was read as aSyn UTR act 66.

Source: PubChem BioAssay
